Measurements published in PMC7862700, “An all-to-all approach to the identification of sequence-specific readers for epigenetic DNA modifications on cytosine”.

Assays:
Assay in all cases: DAPPL (digital affinity profiling via proximity ligation, sequencing); 10 mM Tris-HCl pH 7.5, 50 mM NaCl, 1 mM DTT, 4% glycerol, room temperature, 30 min; GST-TFs on glutathione beads, 16-mer random dsDNA library, 0.1% formaldehyde crosslink after washing; high values mean tight binding
[1] = molecular target: T1, FLI1 (Homo sapiens, UniProt Q01543 1-452); conditions: protein: recombinant; tags: N-terminal GST; dsDNA, one strand shown
T1 sequence: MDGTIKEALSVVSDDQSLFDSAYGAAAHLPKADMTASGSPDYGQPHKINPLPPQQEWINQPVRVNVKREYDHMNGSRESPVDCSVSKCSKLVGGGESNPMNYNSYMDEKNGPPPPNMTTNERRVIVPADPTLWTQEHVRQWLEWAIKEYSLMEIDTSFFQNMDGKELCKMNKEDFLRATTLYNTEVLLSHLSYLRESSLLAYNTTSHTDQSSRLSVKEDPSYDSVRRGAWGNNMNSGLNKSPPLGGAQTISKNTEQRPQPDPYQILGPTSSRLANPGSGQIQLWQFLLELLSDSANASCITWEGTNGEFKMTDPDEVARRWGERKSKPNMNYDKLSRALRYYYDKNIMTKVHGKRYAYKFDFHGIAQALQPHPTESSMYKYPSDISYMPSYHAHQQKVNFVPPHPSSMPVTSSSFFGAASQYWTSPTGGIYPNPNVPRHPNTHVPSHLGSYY
Outline: (§1)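 Binding signal is given per hexamer as its read frequency for a factor divided by its frequency in the tag-only sample. GST-fused human transcription factors were expressed in yeast, captured on glutathione beads, barcoded with DNA and pooled with that sample, then incubated with 200 nmole of a 16-mer random double-stranded DNA library in Tris/NaCl/DTT/glycerol buffer for 30 min at room temperature. The pools were then washed, crosslinked, proximity-ligated, amplified by PCR and sequenced on an Illumina NextSeq500.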

[2] = molecular target: T2, ELK1 (Homo sapiens, UniProt P19419 1-428); conditions: protein: recombinant; tags: N-terminal GST; dsDNA, one strand shown
T2 sequence: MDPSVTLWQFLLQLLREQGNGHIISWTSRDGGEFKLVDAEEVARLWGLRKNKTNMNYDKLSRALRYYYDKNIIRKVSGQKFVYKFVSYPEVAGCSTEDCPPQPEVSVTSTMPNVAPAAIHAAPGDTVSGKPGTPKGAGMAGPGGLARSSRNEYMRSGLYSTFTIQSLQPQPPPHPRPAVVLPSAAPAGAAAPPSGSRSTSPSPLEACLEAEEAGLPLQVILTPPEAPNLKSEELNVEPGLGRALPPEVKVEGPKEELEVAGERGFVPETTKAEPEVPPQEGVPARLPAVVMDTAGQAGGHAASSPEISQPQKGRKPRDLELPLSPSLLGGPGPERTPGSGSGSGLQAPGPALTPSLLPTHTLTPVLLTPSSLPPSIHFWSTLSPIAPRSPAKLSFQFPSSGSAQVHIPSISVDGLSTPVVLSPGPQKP
Outline: as §1

[3] = molecular target: T3, GABPA (Homo sapiens, UniProt Q06546 1-454); conditions: protein: recombinant; tags: N-terminal GST; dsDNA, one strand shown
T3 sequence: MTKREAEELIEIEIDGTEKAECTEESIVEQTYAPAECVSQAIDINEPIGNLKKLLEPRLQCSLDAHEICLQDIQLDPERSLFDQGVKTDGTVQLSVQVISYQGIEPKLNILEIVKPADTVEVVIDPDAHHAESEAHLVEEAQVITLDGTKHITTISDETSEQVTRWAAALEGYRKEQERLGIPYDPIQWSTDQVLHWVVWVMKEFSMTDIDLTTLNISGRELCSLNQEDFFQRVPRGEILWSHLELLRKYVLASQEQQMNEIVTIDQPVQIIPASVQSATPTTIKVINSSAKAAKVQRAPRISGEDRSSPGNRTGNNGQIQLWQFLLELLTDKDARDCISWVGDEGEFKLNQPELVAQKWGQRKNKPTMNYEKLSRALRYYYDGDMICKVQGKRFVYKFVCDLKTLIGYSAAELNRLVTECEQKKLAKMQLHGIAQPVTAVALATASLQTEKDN
Outline: as §1

[4] = molecular target: T4, ERG (Homo sapiens, UniProt P11308 1-479); conditions: protein: recombinant; tags: N-terminal GST; dsDNA, one strand shown
T4 sequence: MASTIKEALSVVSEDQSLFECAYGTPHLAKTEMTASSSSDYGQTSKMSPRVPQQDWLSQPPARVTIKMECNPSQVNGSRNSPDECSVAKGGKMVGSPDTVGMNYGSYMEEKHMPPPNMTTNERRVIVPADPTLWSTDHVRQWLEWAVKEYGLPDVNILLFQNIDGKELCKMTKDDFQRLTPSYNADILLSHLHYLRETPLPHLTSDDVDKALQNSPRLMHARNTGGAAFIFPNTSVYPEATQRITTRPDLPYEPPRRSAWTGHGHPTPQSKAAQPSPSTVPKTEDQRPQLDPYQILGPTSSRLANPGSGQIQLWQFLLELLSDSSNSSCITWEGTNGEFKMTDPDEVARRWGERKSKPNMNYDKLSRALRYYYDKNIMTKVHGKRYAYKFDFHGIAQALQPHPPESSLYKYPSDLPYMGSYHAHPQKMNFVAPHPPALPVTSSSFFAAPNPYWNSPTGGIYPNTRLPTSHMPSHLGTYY
Outline: as §1

[5] = molecular target: ELF1 (Homo sapiens, UniProt P32519 1-619); conditions: protein: recombinant; tags: N-terminal GST; dsDNA, one strand shown
Outline: as §1

[6] = molecular target: T5, EHF (Homo sapiens, UniProt Q9NZC4 1-300); conditions: protein: recombinant; tags: N-terminal GST; dsDNA, one strand shown
T5 sequence: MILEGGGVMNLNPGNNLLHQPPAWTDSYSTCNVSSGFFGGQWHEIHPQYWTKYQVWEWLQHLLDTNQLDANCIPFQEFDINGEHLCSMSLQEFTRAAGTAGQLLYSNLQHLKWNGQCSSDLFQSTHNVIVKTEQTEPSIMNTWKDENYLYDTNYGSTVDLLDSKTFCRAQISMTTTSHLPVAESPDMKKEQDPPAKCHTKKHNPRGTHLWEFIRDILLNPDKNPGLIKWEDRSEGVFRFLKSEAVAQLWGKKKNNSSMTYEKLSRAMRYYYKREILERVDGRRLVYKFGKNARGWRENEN
Outline: as §1

[7] = molecular target: SPI1 (Homo sapiens, UniProt P17947 1-270); conditions: protein: recombinant; tags: N-terminal GST; dsDNA, one strand shown
Outline: as §1

[8] = molecular target: SPIB (Homo sapiens, UniProt Q01892 1-262); conditions: protein: recombinant; tags: N-terminal GST; dsDNA, one strand shown
Outline: as §1

[9] = molecular target: T6, ELK3 (Homo sapiens, UniProt P41970 1-407); conditions: protein: recombinant; tags: N-terminal GST; dsDNA, one strand shown
T6 sequence: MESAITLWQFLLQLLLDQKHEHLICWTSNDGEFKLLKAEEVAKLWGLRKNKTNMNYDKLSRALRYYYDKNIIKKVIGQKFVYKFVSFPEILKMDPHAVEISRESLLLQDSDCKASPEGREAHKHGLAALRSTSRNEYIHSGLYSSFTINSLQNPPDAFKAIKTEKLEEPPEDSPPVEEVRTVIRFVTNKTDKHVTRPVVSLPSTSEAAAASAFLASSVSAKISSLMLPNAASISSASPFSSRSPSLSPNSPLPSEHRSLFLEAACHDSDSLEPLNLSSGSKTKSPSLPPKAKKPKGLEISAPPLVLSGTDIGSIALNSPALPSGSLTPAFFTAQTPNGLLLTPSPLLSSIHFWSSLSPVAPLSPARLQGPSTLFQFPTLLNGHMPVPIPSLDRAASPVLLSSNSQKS
Outline: as §1

[10] = molecular target: T7, FEV (Homo sapiens, UniProt Q99581 1-238); conditions: protein: recombinant; tags: N-terminal GST; dsDNA, one strand shown
T7 sequence: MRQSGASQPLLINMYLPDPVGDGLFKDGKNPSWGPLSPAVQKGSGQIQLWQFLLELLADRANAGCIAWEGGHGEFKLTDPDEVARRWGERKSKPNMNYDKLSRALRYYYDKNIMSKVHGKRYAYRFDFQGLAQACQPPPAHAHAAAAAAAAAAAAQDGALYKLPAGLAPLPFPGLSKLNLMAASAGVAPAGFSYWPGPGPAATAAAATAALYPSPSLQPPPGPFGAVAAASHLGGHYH
Outline: as §1

[11] = molecular target: ETV5 (Homo sapiens, UniProt P41161 1-510); conditions: protein: recombinant; tags: N-terminal GST; dsDNA, one strand shown
Outline: as §1

[12] = molecular target: HSF1 (Homo sapiens, UniProt Q00613 1-529); conditions: protein: recombinant; tags: N-terminal GST; chain copies: 3; dsDNA, one strand shown
Outline: as §1

[13] = molecular target: T8, SPIC (Homo sapiens, UniProt Q8N5J4 1-248); conditions: protein: recombinant; tags: N-terminal GST; dsDNA, one strand shown
T8 sequence: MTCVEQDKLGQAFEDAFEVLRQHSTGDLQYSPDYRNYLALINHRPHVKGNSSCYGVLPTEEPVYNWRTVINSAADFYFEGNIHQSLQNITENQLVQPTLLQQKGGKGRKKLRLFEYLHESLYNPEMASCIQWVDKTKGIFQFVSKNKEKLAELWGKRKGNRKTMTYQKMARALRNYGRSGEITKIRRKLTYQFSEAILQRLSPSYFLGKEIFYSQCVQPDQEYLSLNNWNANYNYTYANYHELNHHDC
Outline: as §1

[14] = molecular target: ELF4 (Homo sapiens, UniProt Q99607 1-663); conditions: protein: recombinant; tags: N-terminal GST; dsDNA, one strand shown
Outline: as §1

[15] = molecular target: T9, ELK4 (Homo sapiens, UniProt P28324-2 1-405); conditions: protein: recombinant; tags: N-terminal GST; dsDNA, one strand shown
T9 sequence: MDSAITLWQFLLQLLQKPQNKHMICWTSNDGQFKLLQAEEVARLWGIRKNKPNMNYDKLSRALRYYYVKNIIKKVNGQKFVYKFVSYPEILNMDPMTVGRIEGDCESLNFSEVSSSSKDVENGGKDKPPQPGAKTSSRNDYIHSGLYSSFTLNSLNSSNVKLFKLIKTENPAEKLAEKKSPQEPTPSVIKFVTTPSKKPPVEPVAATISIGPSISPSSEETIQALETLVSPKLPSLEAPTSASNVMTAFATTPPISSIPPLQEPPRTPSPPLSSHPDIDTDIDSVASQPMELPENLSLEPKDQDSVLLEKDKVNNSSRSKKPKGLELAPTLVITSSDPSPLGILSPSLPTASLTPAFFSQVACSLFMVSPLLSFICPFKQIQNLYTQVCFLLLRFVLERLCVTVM
Outline: as §1

[16] = molecular target: T10, ETV2 (Homo sapiens, UniProt O00321 1-342); conditions: protein: recombinant; tags: N-terminal GST; dsDNA, one strand shown
T10 sequence: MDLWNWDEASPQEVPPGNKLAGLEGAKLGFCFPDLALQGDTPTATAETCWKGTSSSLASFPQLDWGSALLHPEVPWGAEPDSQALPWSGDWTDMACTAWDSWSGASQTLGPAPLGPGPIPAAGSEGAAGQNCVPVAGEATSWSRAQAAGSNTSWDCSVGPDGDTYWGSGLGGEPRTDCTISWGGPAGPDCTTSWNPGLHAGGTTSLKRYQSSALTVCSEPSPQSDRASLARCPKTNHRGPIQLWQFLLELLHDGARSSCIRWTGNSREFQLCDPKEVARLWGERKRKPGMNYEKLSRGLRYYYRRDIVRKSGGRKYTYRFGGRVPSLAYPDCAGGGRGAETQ
Outline: as §1

[17] = molecular target: T11, ELF3 (Homo sapiens, UniProt P78545 1-371); conditions: protein: recombinant; tags: N-terminal GST; dsDNA, one strand shown
T11 sequence: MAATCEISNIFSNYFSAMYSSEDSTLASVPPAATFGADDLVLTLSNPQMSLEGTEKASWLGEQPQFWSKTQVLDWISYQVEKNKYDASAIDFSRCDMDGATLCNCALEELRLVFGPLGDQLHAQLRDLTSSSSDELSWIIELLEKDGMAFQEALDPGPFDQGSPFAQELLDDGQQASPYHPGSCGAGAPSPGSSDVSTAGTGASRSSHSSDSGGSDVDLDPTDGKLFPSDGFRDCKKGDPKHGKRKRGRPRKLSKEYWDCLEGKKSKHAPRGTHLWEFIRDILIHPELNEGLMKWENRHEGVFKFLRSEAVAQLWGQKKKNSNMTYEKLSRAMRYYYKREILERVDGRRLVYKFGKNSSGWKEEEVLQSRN
Outline: as §1

[18] = molecular target: CRX (Homo sapiens, UniProt O43186 1-299); conditions: protein: recombinant; tags: N-terminal GST; dsDNA, one strand shown
Outline: as §1

[19] = molecular target: ETV1 (Homo sapiens, UniProt P50549 1-477); conditions: protein: recombinant; tags: N-terminal GST; dsDNA, one strand shown
Outline: as §1

Sequence of SPIB (Q01892 whole entry): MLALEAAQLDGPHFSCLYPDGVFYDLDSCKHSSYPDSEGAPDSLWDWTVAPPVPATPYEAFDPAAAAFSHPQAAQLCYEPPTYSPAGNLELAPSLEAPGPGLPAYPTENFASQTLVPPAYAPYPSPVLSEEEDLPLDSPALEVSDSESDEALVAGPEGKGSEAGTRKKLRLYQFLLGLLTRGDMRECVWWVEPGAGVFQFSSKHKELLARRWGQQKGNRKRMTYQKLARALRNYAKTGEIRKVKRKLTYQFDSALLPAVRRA
Sequence of CRX (O43186 whole entry): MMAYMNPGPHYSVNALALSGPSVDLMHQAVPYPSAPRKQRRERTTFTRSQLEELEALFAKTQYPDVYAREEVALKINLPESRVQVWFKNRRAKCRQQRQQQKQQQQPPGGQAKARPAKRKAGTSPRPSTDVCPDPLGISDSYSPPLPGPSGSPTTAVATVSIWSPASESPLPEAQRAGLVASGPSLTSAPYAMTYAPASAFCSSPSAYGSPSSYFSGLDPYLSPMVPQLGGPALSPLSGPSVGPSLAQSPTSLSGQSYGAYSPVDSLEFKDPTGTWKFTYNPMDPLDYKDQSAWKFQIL
Sequence of ETV1 (P50549 whole entry): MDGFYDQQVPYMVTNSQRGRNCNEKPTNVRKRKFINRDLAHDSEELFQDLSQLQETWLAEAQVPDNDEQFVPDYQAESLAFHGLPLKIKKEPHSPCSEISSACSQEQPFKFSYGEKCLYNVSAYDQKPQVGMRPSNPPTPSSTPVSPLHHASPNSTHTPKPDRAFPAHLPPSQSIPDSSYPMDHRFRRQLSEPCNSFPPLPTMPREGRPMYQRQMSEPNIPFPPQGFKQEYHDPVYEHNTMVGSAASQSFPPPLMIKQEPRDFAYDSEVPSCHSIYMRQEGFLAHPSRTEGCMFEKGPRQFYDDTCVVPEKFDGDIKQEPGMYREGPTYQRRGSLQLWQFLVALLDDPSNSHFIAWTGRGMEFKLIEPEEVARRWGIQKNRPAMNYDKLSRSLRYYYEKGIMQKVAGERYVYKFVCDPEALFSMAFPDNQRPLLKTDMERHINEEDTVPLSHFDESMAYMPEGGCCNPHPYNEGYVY
Sequence of ELF4 (Q99607 whole entry): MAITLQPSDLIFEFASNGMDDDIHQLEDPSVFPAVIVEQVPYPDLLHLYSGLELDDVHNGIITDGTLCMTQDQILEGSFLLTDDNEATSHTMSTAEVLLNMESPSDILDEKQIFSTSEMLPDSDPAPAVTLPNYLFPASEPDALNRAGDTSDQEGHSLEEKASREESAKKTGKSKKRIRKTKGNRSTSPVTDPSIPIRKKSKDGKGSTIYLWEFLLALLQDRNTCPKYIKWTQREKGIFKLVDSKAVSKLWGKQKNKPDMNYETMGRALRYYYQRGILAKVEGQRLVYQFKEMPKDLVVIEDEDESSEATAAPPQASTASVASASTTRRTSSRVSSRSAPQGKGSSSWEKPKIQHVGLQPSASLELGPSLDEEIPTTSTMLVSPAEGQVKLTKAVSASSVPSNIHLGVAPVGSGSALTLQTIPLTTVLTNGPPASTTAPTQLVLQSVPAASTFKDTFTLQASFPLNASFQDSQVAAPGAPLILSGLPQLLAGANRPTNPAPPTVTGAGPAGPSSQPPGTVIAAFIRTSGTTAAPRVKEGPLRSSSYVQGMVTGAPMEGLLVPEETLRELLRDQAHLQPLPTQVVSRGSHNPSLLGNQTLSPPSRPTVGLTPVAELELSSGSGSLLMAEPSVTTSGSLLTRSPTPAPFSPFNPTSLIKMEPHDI
Sequence of ETV5 (P41161 whole entry): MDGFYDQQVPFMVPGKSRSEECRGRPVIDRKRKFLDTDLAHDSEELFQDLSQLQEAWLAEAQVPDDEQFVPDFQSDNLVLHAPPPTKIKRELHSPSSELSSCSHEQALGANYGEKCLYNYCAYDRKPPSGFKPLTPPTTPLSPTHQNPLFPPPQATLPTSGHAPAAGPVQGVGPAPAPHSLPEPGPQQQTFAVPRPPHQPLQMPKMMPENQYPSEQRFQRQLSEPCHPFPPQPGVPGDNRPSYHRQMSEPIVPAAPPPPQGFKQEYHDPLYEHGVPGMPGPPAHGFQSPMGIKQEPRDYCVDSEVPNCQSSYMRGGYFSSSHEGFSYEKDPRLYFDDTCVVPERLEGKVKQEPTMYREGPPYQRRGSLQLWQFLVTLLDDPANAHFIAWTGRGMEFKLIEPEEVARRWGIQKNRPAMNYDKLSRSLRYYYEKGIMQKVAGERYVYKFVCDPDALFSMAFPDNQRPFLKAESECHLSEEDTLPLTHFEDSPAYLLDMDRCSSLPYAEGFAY
Sequence of HSF1 (Q00613 whole entry): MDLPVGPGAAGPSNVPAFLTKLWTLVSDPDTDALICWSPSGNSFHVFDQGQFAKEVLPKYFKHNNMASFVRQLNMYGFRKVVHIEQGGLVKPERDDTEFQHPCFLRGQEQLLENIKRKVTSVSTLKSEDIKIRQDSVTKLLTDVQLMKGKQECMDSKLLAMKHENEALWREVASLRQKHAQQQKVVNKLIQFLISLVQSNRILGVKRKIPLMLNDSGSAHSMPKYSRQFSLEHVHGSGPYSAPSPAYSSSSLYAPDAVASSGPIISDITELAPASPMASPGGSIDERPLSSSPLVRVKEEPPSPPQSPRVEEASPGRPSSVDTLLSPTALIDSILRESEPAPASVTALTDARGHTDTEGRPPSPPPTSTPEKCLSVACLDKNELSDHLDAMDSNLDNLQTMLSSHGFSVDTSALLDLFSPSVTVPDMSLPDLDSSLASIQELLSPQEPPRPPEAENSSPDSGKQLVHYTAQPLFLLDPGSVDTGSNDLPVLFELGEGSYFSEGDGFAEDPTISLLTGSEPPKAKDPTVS
Sequence of ELF1 (P32519 whole entry): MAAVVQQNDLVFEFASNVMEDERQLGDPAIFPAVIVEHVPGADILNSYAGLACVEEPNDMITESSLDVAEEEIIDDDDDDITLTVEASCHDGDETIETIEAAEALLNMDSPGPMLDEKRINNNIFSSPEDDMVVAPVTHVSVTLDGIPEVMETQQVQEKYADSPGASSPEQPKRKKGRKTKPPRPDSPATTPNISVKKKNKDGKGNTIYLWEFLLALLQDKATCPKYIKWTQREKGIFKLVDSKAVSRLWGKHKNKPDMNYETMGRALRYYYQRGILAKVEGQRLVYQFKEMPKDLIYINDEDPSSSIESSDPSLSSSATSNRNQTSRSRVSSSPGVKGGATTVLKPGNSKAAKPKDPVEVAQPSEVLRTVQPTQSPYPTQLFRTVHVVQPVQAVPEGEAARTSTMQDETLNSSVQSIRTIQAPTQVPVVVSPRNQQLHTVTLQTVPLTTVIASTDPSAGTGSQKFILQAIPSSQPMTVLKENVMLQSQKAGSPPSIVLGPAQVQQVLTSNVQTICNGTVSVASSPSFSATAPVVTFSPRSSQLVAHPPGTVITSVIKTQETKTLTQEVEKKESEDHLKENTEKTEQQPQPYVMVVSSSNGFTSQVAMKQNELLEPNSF

With ACAGCT the binding signal [1] was 1.15 fold enrichment (6-mer frequency, TF over GST control), the binding signal [2] was 1.14 fold enrichment (6-mer frequency, TF over GST control) and the binding signal [3] was 1.19 fold enrichment (6-mer frequency, TF over GST control). For the same sequence, the binding signal [4] was 1.17 fold enrichment (6-mer frequency, TF over GST control), the binding signal [5] was 1.16 fold enrichment (6-mer frequency, TF over GST control) and the binding signal [6] was 1.16 fold enrichment (6-mer frequency, TF over GST control). The binding signal [7] was 1.11 fold enrichment (6-mer frequency, TF over GST control), the binding signal [8] was 1.2 fold enrichment (6-mer frequency, TF over GST control) and the binding signal [9] was 1.18 fold enrichment (6-mer frequency, TF over GST control). The binding signal [10] was 1.07 fold enrichment (6-mer frequency, TF over GST control), the binding signal [11] was 1.02 fold enrichment (6-mer frequency, TF over GST control) and the binding signal [12] was 1.07 fold enrichment (6-mer frequency, TF over GST control). The binding signal [13] was 1.11 fold enrichment (6-mer frequency, TF over GST control), the binding signal [14] was 1.15 fold enrichment (6-mer frequency, TF over GST control) and the binding signal [15] was 1.13 fold enrichment (6-mer frequency, TF over GST control). For the same sequence, the binding signal [16] was 1.16 fold enrichment (6-mer frequency, TF over GST control), the binding signal [17] was 1.36 fold enrichment (6-mer frequency, TF over GST control) and the binding signal [18] was 1.18 fold enrichment (6-mer frequency, TF over GST control). The binding signal [19] was 1.08 fold enrichment (6-mer frequency, TF over GST control).
